CCT modulator – cytosolic chaperonin activity modulation; purified chaperonin ATPase assay, HTRF ADP detection, 30 min; hit rate 0.3% among 360,000; AID 651819; activity change, % (no concentration beside the values), hits read low; in the data active = activity change below about -30%
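First, chaperonin was dispensed at 40 nM or 20 nM final depending on batch activity. Next, compounds were pinned at 76 uM and ATP added at 10 uM. After 30 min at 37 °C, ADP detection reagents ran 30 min at ambient temperature.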
GLS inh – blocks human kidney-isoform glutaminase activity. O94925. GLS enzymatic activity, qHTS titration. Potency, µM (highest dose often 45.5 µM), actives largely listed as inhibitors. hit rate 0.21% among 410,000. AID 624170
Target sequence (O94925 whole entry, looked up, canonical isoform): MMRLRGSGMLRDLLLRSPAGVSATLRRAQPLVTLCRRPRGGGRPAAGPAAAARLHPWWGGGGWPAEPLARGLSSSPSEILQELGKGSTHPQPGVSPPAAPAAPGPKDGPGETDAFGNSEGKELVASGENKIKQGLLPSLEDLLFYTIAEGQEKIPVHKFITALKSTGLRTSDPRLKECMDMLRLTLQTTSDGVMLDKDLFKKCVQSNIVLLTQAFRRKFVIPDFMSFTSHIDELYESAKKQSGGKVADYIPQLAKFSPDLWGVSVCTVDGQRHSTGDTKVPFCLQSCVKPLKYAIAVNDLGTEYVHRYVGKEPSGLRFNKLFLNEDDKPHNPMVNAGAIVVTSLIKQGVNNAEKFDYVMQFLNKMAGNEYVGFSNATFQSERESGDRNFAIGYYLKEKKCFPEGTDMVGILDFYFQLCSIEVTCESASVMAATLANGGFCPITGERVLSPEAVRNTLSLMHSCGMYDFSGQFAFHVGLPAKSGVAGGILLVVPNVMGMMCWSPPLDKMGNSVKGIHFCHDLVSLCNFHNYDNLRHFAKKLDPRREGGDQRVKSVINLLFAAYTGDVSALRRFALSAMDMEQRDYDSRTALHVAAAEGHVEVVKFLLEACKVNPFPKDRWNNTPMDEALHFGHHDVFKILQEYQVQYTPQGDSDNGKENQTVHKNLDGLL
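Enzyme dispensed in phosphate buffer (45 mM, pH 8.2, 0.02% Tween-20), compounds pinned in, then 1 mM L-glutamine solution and the glutamate oxidase–HRP–Amplex Red mix added; fluorescence read immediately and again after 30 min at room temperature.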
mIDH1 inhibitor – human IDH1 R132H inhibition; IDH1-R132H enzyme, NADPH consumption, diaphorase/resazurin fluorescence; AID 602179; Potency, µM (series often up to 76.6 µM), actives largely listed as inhibitors; O75874; hit rate 0.093% among 390,000; also: nearly all actives have a fitted effect of over 65% in size
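IDH1-R132H (0.5 ug/mL) preincubated 30 min with compound, then NADPH (0.016 mM) and alpha-KG (2 mM) added; 80 min at RT, pH 7.5. Remaining NADPH coupled via diaphorase/resazurin to fluorescence (540/590 nm); concentration-response curves normalized to no-enzyme control.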
GRP78 ERSR act – ER stress response induction in glioma; U87-MG GRP78 promoter luciferase reporter, 16 h; Potency, µM, most hits filed as activators; hit rate 0.02% among 420,000; also: series mostly up to about 76 µM; nearly all actives have a fitted effect of over 35% in size
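ERSR induction read as luciferase luminescence (Bright-Glo, 10 min at room temperature) in stably transfected human U87-MG glioma cells exposed to compounds for 16 h, using GRP78 as sensor.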
pAkt inh – Akt phosphorylation inhibition. hit rate 0.32% among 360,000. activity change, % for hits at 50 µM. Neuro2A IGF-stimulated pAkt S473 HTRF, 20 min; hits give low values; in the data active = activity change below about -80%; inconclusive = mostly about -51% to -80%
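Neuro2A cells in DMEM with 0.5% FBS, overnight at 37 deg C, given compound at single 50 µM final, then IGF (6 nM final) for 20 min at 37 deg C. Lysed; phospho-Akt Ser473 by HTRF after 24 h, 665/615 ratio.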
MmCpn inh – M. maripaludis TRiC chaperonin inhibition. purified Mm-Cpn ATPase, ADP Transcreener TR-FRET. Potency, µM (series often up to 76.9 µM), most hits filed as inhibitors. hit rate 0.031% among 330,000; also: nearly all actives have a fitted effect of over 80% in size
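Reaction buffer contained 30 mM Tris pH 7.4, 100 mM KCl, 5 mM MgCl2 and 1 mM DTT. Mm-CPN (25 nM final) hydrolysed 10 uM ATP over 30 min at 37°C; ADP was read by HTRF.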
Numbers stand for hits; . = inactive; ? = inconclusive; / = no result shown. An excerpt weighted towards active compounds, which were near 0.85% of everything screened. Unless noted, calls follow the shape of the dose curve; as a rule, active = well fitted curve in the direction sought with a large enough effect; inconclusive = small, poorly fitted or top-dose-only effect, or another doubt; inactive = no such curve, though single readings can be large; an effect the other way counts as inactive or inconclusive.

SMILES	CCT modulator	GLS inh	mIDH1 inhibitor	GRP78 ERSR act	pAkt inh	MmCpn inh
Cc1c(C(=O)NCC2CC2)sc2ncnc(NCCN3CCCCC3)c12	/	/	/	.	/	/
COc1ccccc1C1CN(Cc2cn(C)nc2C)Cc2ccccc2O1 (configuration not stated)	/	/	/	.	/	/
Cc1ccc(NC(=O)CN(C)c2ccc(S(=O)(=O)N3CCN(C)CC3)cn2)cc1	.	.	.	.	-101.6%	.
C=CCNC(=O)C1CCN(S(=O)(=O)c2cccs2)CC1	.	.	.	.	.	.
Cc1ccc(C(=O)CC2(O)C(=O)N(Cc3ccccc3)c3ccccc32)o1 (configuration not stated)	.	.	.	.	/	.
COc1cc(CNc2nc(C)c(-c3ccn(CC4CCCN(C)C4)n3)s2)ccc1F (configuration not stated)	/	/	/	.	/	/
Cc1cccc(Nc2nnc(SCC(=O)c3ccc(Br)s3)s2)c1C	.	?	.	.	.	40µM
O=C(Nc1ccccc1N1CCOCC1)c1ccccc1NS(=O)(=O)c1ccc(F)c(F)c1	-31	.	.	.	.	.
Cn1c(=O)c2c(SCC(=O)N3CCOCC3)nc(-c3ccccc3Cl)nc2n(C)c1=O	-30	.	.	.	.	.
Cn1ccc(C(=O)NCC2CCC3(CCN(Cc4ccc(F)cc4F)CC3)O2)n1 (configuration not stated)	/	/	/	.	/	/
COc1ccc(Nc2ccccc2NC(=O)c2ccccc2Br)cc1	.	10µM	.	.	.	.
O=C(NCc1nnc(SCc2ccccc2)n1-c1ccc(F)cc1)C12CC3CC(CC(C3)C1)C2	-68	.	.	.	.	.
O=C(COc1ccccc1)Nc1nnc(S(=O)(=O)N2CCCC2)s1	-47	.	.	.	.	.
CCOC(=O)N1CCN(C(=O)CN(Cc2ccc(Cl)cc2)S(=O)(=O)c2ccccc2)CC1	.	.	.	.	-103%	.
CN(NC(=O)c1ccccc1F)c1ccc([N+](=O)[O-])cn1	-43.0	.	.	.	.	.
CN(N=Cc1ccccc1)C(=S)Nc1ccccc1	.	15.8µM	.	.	.	/
c1ccc2c(c1)ncc1cccn12	.	.	.	.	.	.
O=S(=O)(c1ccc(Br)cc1)N1CCN(c2cc(-c3ccccc3)nc3ncnn23)CC1	.	.	.	.	/	.
O=Cc1cccc(OC(=O)/C=C/c2ccco2)c1	.	10µM	.	.	.	.
C/C(=N\Nc1ccc(C(=O)O)cc1)c1ccc2c(c1)Nc1ccccc1S2	.	17.8µM	.	.	.	?
Cc1ccc(S(=O)(=O)CC(C)N2CCOCC2)c(S(=O)(=O)CC(C)N2CCOCC2)c1 (configuration not stated)	-41.3	.	.	.	.	.
CCn1c(-c2ccccc2F)nc2cc(NC(C)=O)cc(C(=O)NCC3CCOCC3)c21	/	/	/	.	/	/
CCN(CC)CCNC(=O)c1cnn(-c2nccc(-c3cc4ccccc4o3)n2)c1C	/	/	/	.	/	/
O=C(Nc1cccc2ncccc12)c1cccc(F)c1	.	.	.	.	-107%	.
COc1cc(=O)n2c(c1C(=O)NCc1ccco1)CCN(C(=O)c1c(F)ccc(F)c1F)CC2	/	/	/	.	/	/
SMILES	CCT modulator	GLS inh	mIDH1 inhibitor	GRP78 ERSR act	pAkt inh	MmCpn inh
CC1CCCC(C)N1/N=C/c1ccc(O)c(O)c1 (configuration not stated)	.	.	.	.	.	.
C=CCOc1ccc(CNn2cn[nH]c2=S)cc1OC	.	.	.	.	.	.
CC1(C)S[C@@H]2[C@H](NC(=O)C(C(=O)Oc3ccc4c(c3)CCC4)c3ccccc3)C(=O)N2[C@H]1C(=O)O (some centres not stated)	/	7.94µM	/	.	/	/
CC1(C)O[C@@H]2[C@H](O1)[C@@H](CO)O[C@H]2n1cnc2c(=O)[nH]cnc21	-49.4	.	.	.	.	.
Cc1ccccc1OCCNc1ccc(C(F)(F)F)cc1[N+](=O)[O-]	-53	.	.	.	.	.
CC(C)C[C@@H](CN1CCC[C@H]1CN1C(=O)C(=O)NC[C@@H]1Cc1ccc(O)cc1)N1C[C@H](Cc2ccccc2)N(CC2CCCCCC2)C(=O)C1=O	.	.	/	/	.	/
COc1cc(CN2CCCC(n3cc(C(=O)N4CCCC4)nn3)C2)cc(OC)c1 (configuration not stated)	/	/	/	.	/	/
COc1ccc(C2C(C#N)=C(N)N(c3sc4c(c3C#N)CCCC4)C3=C2C(=O)CC(C)(C)C3)cc1 (configuration not stated)	.	.	.	.	.	.

Source: PubChem BioAssay
